Measured values: PubChem BioAssay
The source made the active and inactive calls.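 The calls were made as follows, unless noted: active = inhibition above 20% together with a positive visual image hit; inconclusive = visual image hit but inhibition not above 20%; inactive = no visual image hit.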

Legend:
[1] = inhibitors of TNFa-induced NFkB p65 translocation, primary screen, imaging, HUVEC, MLSMR starter and 10KST1 sets (AID 438); conditions: HUVEC TNFa-induced p65 nuclear translocation; cell count: measured here: nuclei count (cytotoxicity indicator), at 2.08 µM; inhibition: at 2 µM, stronger effect = higher value, 0% TNFa-plus-vehicle, 100% no-TNFa wells;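 also: compound added about 3h40 before a 20 min TNFalpha stimulation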;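 as to inhibition: signal is the nuclear over cytoplasmic p65 intensity ratio per well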
[2] = inhibitors of mutant huntingtin aggregation, primary screen, imaging, exon1htt(103Q)mCFP cells, high-content imaging (AID 483;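 active = visual image review flags a hit and inhibition of aggregation exceeds 20%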;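 also: compound exposure lasted 3 days before fixation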;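 as to nuclei count: percent of the per-plate median nuclei count of sample wells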); conditions: exon1htt(103Q)mCFP cell line, aggregate imaging, at 2 µM; inhibition of aggregation: stronger effect = higher value; nuclei count: measured here: cell count, toxicity
[3] = inhibitors of E-selectin induction by TNFa, primary screen, imaging, HUVEC, immunofluorescence, MLSMR starter and 10KST1 sets (AID 487;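 active = visually confirmed hit in the image check and inhibition above 20%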;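 as to inhibition: signal is fraction of cell area covered by stained E-selectin grains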;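 as to nuclei count: 100% = median nuclei count of all wells on the same plate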); conditions: HUVEC TNFalpha-induced E-selectin immunofluorescence imaging, at 2 µM; inhibition: stronger effect = higher value; nuclei count: measured here: cell number, toxicity
[4] = target: Voltage-gated potassium channel subunit beta-2 (Rattus norvegicus) (UniProt P62483); experiment: KvBeta enzyme negative modulators, primary screen, biochemical, NADPH fluorescence (AID 622;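 active = fluorescence slope higher than the sample average by over 3 SD, cut at about -0.22 in these data, passing the limit was not always enough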;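 also: slope of raw intensity against log time taken from 70 to 1610 s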); conditions: recombinant KvBeta, 4-cyanobenzaldehyde reduction, at 10 µM, stronger effect = higher value
[5] = target: Voltage-gated potassium channel subunit beta-2 (Rattus norvegicus) (UniProt P62483); experiment: KvBeta positive modulators, primary screen, biochemical, NADPH fluorescence (AID 623;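 active = NADPH fluorescence slope more negative than the mean of all samples by about 3 SD, 99.7% confidence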;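 also: fluorescence intensity change per second fitted from 20 to 320 s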); conditions: Recombinant KvBeta, NADPH fluorescence decrease slope, 10 min; at 10 µM; stronger effect = lower value
[6] = target: Alpha-2C adrenergic receptor (Homo sapiens) (UniProt P18825); experiment: modulators of alpha2C/GIRK thallium flux, primary screen, cell-based, HEK293 alpha2C/GIRK1/2 (AID 624;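 active = fluorescence slope after compound addition differing from the mean of all screened samples at 99.7% confidence, in either direction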;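 also: slope of fluorescence ratio to pre-addition baseline per second over 15 to 24 s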); conditions: thallium flux BTC fluorescence, at 10 µM, actives lie on both sides
[7] = inhibitors of Sendai virus-induced IRF3 signaling, primary screen, TLR/RLR signaling modifier project, cell-based, Sendai virus stimulus, luciferase, 10K MLSCN set (AID 602276;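 active = inhibition at or above 50% at 10 µM; inactive = inhibition below 50%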;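 also: firefly luciferase from ISG56 promoter only with Renilla not read in this screen; 0% = Sendai virus plus DMSO and 100% = medium plus DMSO without virus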); conditions: HEK293 RL24 IRF3 luciferase reporter, at 10 µM, stronger effect = higher value
[8] = inhibitors of poly I:C-induced TLR3 signaling, primary screen, cell-based, poly I:C stimulus, luciferase, 10K MLSCN set (AID 602277;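 active = inhibition of the reporter signal at or above 50%; inactive = inhibition below 50%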); conditions: HEK293-TLR3 RL24 IRF3 luciferase reporter, at 10 µM, stronger effect = higher value

Chain of Alpha-2C adrenergic receptor (Homo sapiens) (P18825 whole entry, looked up): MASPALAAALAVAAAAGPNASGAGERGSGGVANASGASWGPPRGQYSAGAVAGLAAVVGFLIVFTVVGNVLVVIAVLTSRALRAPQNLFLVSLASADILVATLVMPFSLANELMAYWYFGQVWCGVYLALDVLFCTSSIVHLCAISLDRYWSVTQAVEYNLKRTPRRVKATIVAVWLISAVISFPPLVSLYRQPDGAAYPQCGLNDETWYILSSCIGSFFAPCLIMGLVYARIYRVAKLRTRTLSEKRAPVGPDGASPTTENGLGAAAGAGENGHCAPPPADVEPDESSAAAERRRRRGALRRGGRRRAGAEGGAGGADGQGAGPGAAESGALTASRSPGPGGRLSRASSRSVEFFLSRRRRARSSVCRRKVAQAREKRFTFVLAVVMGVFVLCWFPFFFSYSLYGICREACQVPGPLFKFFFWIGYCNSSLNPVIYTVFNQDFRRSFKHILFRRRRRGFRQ
Chain of Voltage-gated potassium channel subunit beta-2 (Rattus norvegicus) (P62483 whole entry, looked up): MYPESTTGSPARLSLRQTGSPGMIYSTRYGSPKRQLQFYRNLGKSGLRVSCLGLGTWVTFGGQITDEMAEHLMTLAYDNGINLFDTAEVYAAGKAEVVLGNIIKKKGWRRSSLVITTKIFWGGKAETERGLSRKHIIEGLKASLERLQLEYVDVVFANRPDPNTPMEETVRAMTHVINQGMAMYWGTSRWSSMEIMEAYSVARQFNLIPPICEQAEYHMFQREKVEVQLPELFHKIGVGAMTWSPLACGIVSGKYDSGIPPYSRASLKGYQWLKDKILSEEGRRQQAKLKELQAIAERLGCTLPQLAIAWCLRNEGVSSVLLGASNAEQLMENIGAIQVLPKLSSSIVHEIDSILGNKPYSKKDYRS

SMILES	cell count [1]	inhibition [1]	inhibition of aggregation [2]	nuclei count [2]	inhibition [3]	nuclei count [3]	fluorescence slope [4]	NADPH fluorescence slope [5]	slope [6]	inhibition [7]	inhibition [8]
CCOC(=O)c1sc2nc(NC(=O)COc3ccccc3)sc2c1C	715	-6.9% (inactive)	9.3% (inactive)	106%	-12.6% (inactive)	105%	-0.591 (inactive)	-1.3e-05 (inactive)	0.00688 (inactive)	-24% (inactive)	-40.4% (inactive)
Cn1nnnc1SCSc1nnnn1C	626	-16.6% (inactive)	4.1% (inactive)	56.1%	-58% (inactive)	93.3%	-0.585 (inactive)	-4.7e-05 (inactive)	0.00536 (inactive)	0.0465% (inactive)	-3.07% (inactive)
O=C1c2ccccc2C(=O)N1CCCn1nnc(-c2ccc(N3CCOCC3)cc2)n1	319	-8.2% (inactive)	28% (inactive)	111%	-80.5% (inactive)	109%	-0.619 (inactive)	-1.3e-05 (inactive)	0.00347 (inactive)	15.2% (inactive)	21.3% (inactive)
COc1cccc(C(=O)n2cnnc2N)c1OC	391	-2.4% (inactive)	1% (inactive)	109%	41.5% (inactive)	102%	-0.382 (inactive)	8e-06 (inactive)	0.00713 (inactive)	16.3% (inactive)	21.1% (inactive)
CC(=O)Nc1ccc(NC(=O)C(C)Oc2ccccc2F)cc1 (configuration not stated)	321	3.9% (inactive)	9.4% (inactive)	104%	4.3% (inactive)	112%	-0.65 (inactive)	1.9e-05 (inactive)	0.00945 (inactive)	9.2% (inactive)	12.4% (inactive)
COc1ccccc1-c1nc(SCc2ccccn2)n[nH]1	509	8.9% (inactive)	2.6% (inactive)	99.6%	32.9% (inactive)	96.4%	-0.605 (inactive)	-2.8e-05 (inactive)	0.0058 (inactive)	-21% (inactive)	-28.9% (inactive)
Cc1ccc(S(=O)(=O)CC2CSc3nnc(C)c(=O)n32)cc1 (configuration not stated)	432	-3.3% (inactive)	3.8% (inactive)	91.3%	-36.1% (inactive)	173%	-0.38 (inactive)	-5.3e-05 (inactive)	0.00213 (inactive)	12.3% (inactive)	31.9% (inactive)
OC(CN1CCCCC1)Cn1c(C(F)(F)F)nc2ccccc21 (configuration not stated)	730	-17.7% (inactive)	25.1% (inactive)	122%	-98.5% (inactive)	95.5%	-0.362 (inactive)	-7.1e-05 (inactive)	0.00651 (inactive)	12.8% (inactive)	24.9% (inactive)
Cc1cc(Nc2ccccc2F)n2ncnc2n1	542	14.8% (inactive)	-3.9% (inactive)	137%	-59.1% (inactive)	111%	-0.566 (inactive)	-2.7e-05 (inactive)	0.00578 (inactive)	-1.22% (inactive)	12.8% (inactive)
Cc1ccc(OCc2nnc(SCC(=O)Nc3ccc4c(c3)OCO4)n2C)cc1	325	-6.5% (inactive)	7.6% (inactive)	77.3%	-59.2% (inactive)	103%	-0.409 (inactive)	-5.7e-05 (inactive)	0.00504 (inactive)	17.9% (inactive)	12.7% (inactive)
CS(=O)(=O)N(CC(=O)Nc1ccc2c(c1)OCCO2)Cc1ccccc1	348	-4.7% (inactive)	-2.9% (inactive)	107%	9.6% (inactive)	105%	-0.413 (inactive)	3.7e-05 (inactive)	0.00583 (inactive)	8.2% (inactive)	17.2% (inactive)
OCCNCC(O)Cn1ccc2ccccc21 (configuration not stated)	410	-8.2% (inactive)	-0.3% (inactive)	84.3%	-53.1% (inactive)	181%	-0.624 (inactive)	-5e-05 (inactive)	0.007 (inactive)	12.3% (inactive)	16.7% (inactive)
